Assay outcomes deposited in PubChem BioAssay by The Scripps Research Institute Molecular Screening Center.
Shown are actives, neighbours in structure and some others; about 4.1% of the full set was active somewhere.
hgDAF-12 ag: H. glycines DAF-12 receptor agonists, primary screen, cell-based, luminescence, HEK293, GAL4 fusion, UAS-luciferase; HEK293 GAL4-hgDAF12 UAS-luciferase reporter, agonist luminescence; normalized to butyrate control; AID 687014, 2013; actives 1.8% (n = 370,000); activation, % at 6.8 µM;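 active means activation above a cutoff set at the mean of all screened compounds plus 3 SD, cut at about 10% in these data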;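 further: 0% = DMSO wells and 100% = sodium butyrate wells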
hcDAF-12 act: H. contortus DAF-12 nuclear receptor activators, primary screen, cell-based, luminescence, HEK293, lit1-tk-luc reporter; activation, % at 6.8 µM; AID 652067, 2013; HEK293 hcDAF-12 lit1-tk-luc reporter; 0% DMSO, 100% Δ7-dafachronic acid; actives 1.4% (n = 370,000);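 active means activation above the mean of all tested compounds plus 3 SD, cut at about 5.5% in these data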;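 further: 100% = response to 3 µM Δ7-dafachronic acid high control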
DAX1 inh-1: DAX1 (NR0B1) inhibitors, primary screen, cell-based, HEK293, Gal4-DAX1, luciferase luminescence; HEK293 Gal4-DAX1 luciferase reporter; inhibition, % at 6.75 µM; actives 0.99% (n = 340,000); AID 504766, 2011;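 active means inhibition above the mean over all tested compounds plus 3 SD, cut at about 4.2% in these data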;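 further: 0% = DAX1-transfected cells with DMSO and 100% = empty-vector control cells with DMSO; inhibition shows as a rise in luminescence from relieved DAX1 repression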
Target sequence (P51843 207-470 limits assumed): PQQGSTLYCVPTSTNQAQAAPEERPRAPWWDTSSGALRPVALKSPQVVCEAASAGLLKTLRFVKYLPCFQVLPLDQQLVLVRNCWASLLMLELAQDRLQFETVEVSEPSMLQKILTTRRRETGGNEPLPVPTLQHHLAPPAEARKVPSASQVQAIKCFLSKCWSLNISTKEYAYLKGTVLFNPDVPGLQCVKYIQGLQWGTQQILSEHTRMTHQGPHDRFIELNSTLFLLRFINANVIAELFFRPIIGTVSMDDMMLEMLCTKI
DAX1 inh-2: DAX1 (NR0B1) inhibitors on StAR promoter, primary screen, cell-based, luminescence, SF-1 (NR5A1), full-length DAX-1; HEK293T StAR-luciferase reporter, SF-1/DAX-1 repression relief; inhibition, % at 6.8 µM; actives 1.1% (n = 370,000);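 active means inhibition above the mean over all tested compounds plus 3 SD, cut at about 3.6% in these data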;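 further: 0% = DAX-1 cells with DMSO and 100% = cells lacking DAX-1 with DMSO; higher inhibition means more luminescence from relief of DAX-1 repression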
ssDAF-12 act: S. stercoralis DAF-12 nuclear receptor activators, primary screen, cell-based, luminescence, HEK293, GRIP1 co-expression, lit1-tk-luc. HEK293 ssDAF-12/GRIP1 lit1-tk-luc reporter; % of 3 µM dafachronic acid response. activation, % at 6.8 µM. actives 1% (n = 370,000);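 active means activation above the mean over all tested compounds plus 3 SD, cut at about 0.9% in these data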;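 further: 0% = DMSO-only wells and 100% = 3 µM delta7-dafachronic acid wells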
The depositor's hits bear a star.

For O=C(O)c1cccc(S(=O)(=O)Nc2ccc(OCc3ccccc3)cc2)c1 the results were hgDAF-12 ag 1, hcDAF-12 act 1, DAX1 inh-1 -1, DAX1 inh-2 0 and ssDAF-12 act -1.
For C/C(=N\NC(=O)c1ccc(Cn2cc(Br)cn2)o1)c1ccc(NC(=O)c2ccoc2C)cc1 the results were hgDAF-12 ag 9, hcDAF-12 act 2, DAX1 inh-1 0, DAX1 inh-2 4.4* and ssDAF-12 act 0.
Cn1c(C(=O)NCCCN2CCCCCC2)cc2c(=O)n(C)c3ccccc3c21 was read as hgDAF-12 ag 4, hcDAF-12 act 0, DAX1 inh-1 4, DAX1 inh-2 1 and ssDAF-12 act 0.
For C[C@]12Cc3ccccc3C1CC1=N[C@@H](c3ccc(C(F)(F)F)cc3)O[C@@]13C[C@@H]2C(=O)N3C1CCN(Cc2ccccc2)CC1 (some centres undefined) the results were hgDAF-12 ag 1, hcDAF-12 act 2, DAX1 inh-2 2 and ssDAF-12 act 0.
For COc1ccc(C(=O)COC(=O)c2ccccc2O)c(OC)c1 the results were hgDAF-12 ag 12*, hcDAF-12 act 2, DAX1 inh-1 1, DAX1 inh-2 3.9* and ssDAF-12 act 0.
`Cc1ccc(C(=O)Nc2cc(Cl)ccc2-n2cncn2)o1` gave hgDAF-12 ag 1, hcDAF-12 act 4, DAX1 inh-1 2, DAX1 inh-2 1 and ssDAF-12 act 1.2*.
CCN(CC)C(=S)SCC(=O)c1ccc(F)cc1 was read as hgDAF-12 ag 9, hcDAF-12 act 3, DAX1 inh-1 2, DAX1 inh-2 2 and ssDAF-12 act 1.1*.
`CCC[C@H]1[C@@H](NC(=O)c2cccc(C)c2)CC[C@@]23CCCN2C(=O)CCC[C@@H]13` gave hgDAF-12 ag -3, hcDAF-12 act -2 and ssDAF-12 act -2.
COc1ccc(Cc2c(-c3ccccc3)nc3ccc(Br)cn23)c(C)c1 was read as hgDAF-12 ag 13*, hcDAF-12 act 1, DAX1 inh-2 1 and ssDAF-12 act 0.
C#CCNC(=O)C[C@H]1C(=O)N(CCCOC)C2=CCCC[C@@]21C(=O)OCC was read as hgDAF-12 ag -1, hcDAF-12 act -1, DAX1 inh-2 0 and ssDAF-12 act -1.
Screening CCOC(=O)C1CCN(C(=O)C(C)(C)NC(=O)Nc2ccc(Cl)cc2Cl)CC1 returned hgDAF-12 ag -3, hcDAF-12 act -1 and ssDAF-12 act -1.
CC(C)C(=O)O/N=C1\CCS(=O)(=O)c2sccc21 was read as hgDAF-12 ag 2, hcDAF-12 act 1, DAX1 inh-1 6.2*, DAX1 inh-2 0 and ssDAF-12 act -1.
Screening Cc1ccc2nc(-c3ccccc3)c(Cc3cccc(Cl)c3)n2c1 returned hgDAF-12 ag 7, hcDAF-12 act 1, DAX1 inh-2 1 and ssDAF-12 act 0.
Screening O=C(O)c1ccc2cccnc2n1 returned hgDAF-12 ag 1, hcDAF-12 act 0, DAX1 inh-1 -1, DAX1 inh-2 -1 and ssDAF-12 act 1.3*.
For COc1ccc(OCC(=O)Nc2c(C)ccc3nsnc23)cc1 the results were hgDAF-12 ag -2, hcDAF-12 act -2, DAX1 inh-1 0, DAX1 inh-2 -3 and ssDAF-12 act -1.
Screening O=c1c(-c2nc3ccccc3s2)cccn1Cc1ccccc1 returned hgDAF-12 ag 12*, hcDAF-12 act 1, DAX1 inh-1 2, DAX1 inh-2 1 and ssDAF-12 act 0.
For O=[N+]([O-])c1cccc(CSc2nnc3ccccn23)c1 the results were hgDAF-12 ag -1, hcDAF-12 act -2, DAX1 inh-1 4, DAX1 inh-2 1 and ssDAF-12 act -1.
Screening CC(C)=NNc1ncnc2nc[nH]c12 returned hgDAF-12 ag 5, hcDAF-12 act 0, DAX1 inh-1 6.3*, DAX1 inh-2 4 and ssDAF-12 act 0.
`CN(C)c1ccc(/C=C/c2nc3ccccc3s2)cc1` gave hgDAF-12 ag -10, hcDAF-12 act -4, DAX1 inh-1 -3, DAX1 inh-2 -2 and ssDAF-12 act -3.
For COc1ccc(C(=O)NC(=S)NNC(=O)c2cnccn2)cc1OC the results were hgDAF-12 ag 5, hcDAF-12 act -1, DAX1 inh-1 4.9*, DAX1 inh-2 0 and ssDAF-12 act -1.
`O=C(c1ccc([N+](=O)[O-])o1)N1CCc2ccccc21` gave hgDAF-12 ag -1, hcDAF-12 act 0, DAX1 inh-1 1, DAX1 inh-2 -1 and ssDAF-12 act 0.
`CC1(C)CC2CC(C)(CN2C(=O)COC(=O)c2cccnc2Cl)C1` (centres undefined) gave hgDAF-12 ag -1, hcDAF-12 act -1, DAX1 inh-1 1, DAX1 inh-2 1 and ssDAF-12 act -1.
`CSCC[C@H](NC(=O)c1cc([N+](=O)[O-])ccc1Cl)c1nc2ccccc2[nH]1` gave hgDAF-12 ag 1, hcDAF-12 act 5.9*, DAX1 inh-1 1, DAX1 inh-2 1 and ssDAF-12 act 0.
`COc1ccc(-c2cc(C(=O)N3CCOCC3)no2)cc1` gave hgDAF-12 ag 10, hcDAF-12 act 5, DAX1 inh-1 -1, DAX1 inh-2 3 and ssDAF-12 act 1.3*.
CCCNC(=O)/C=C/c1ccc(C(C)C)cc1 was read as hgDAF-12 ag 7, hcDAF-12 act 0, DAX1 inh-1 5.0*, DAX1 inh-2 1 and ssDAF-12 act -1.
For O=C(N/N=C\c1cccc(OC(=O)c2ccco2)c1)c1ccc2c(c1)OCO2 the results were hgDAF-12 ag 12*, hcDAF-12 act 2, DAX1 inh-1 0, DAX1 inh-2 3 and ssDAF-12 act 0.
Nc1ccc(O)c([N+](=O)[O-])c1 was read as hgDAF-12 ag -2, hcDAF-12 act 0, DAX1 inh-1 0, DAX1 inh-2 1 and ssDAF-12 act -1.
Screening CC(=O)N1CCN2C(=O)C1CCCC(=O)c1cc(C3CCCCC3)ccc12 (centres undefined) returned hgDAF-12 ag 2, hcDAF-12 act -1, DAX1 inh-1 4.3*, DAX1 inh-2 1 and ssDAF-12 act 0.
O=C(Cn1c(=O)c(=O)n(Cc2ccccc2)c2ccc(Cl)cc21)NCC1CCCO1 (centres undefined) was read as hgDAF-12 ag -1, hcDAF-12 act 0, DAX1 inh-1 4.6*, DAX1 inh-2 1 and ssDAF-12 act -2.
For CCC[C@H]1[C@@H](NC(=O)c2cccc(N(C)C)c2)CC[C@@]23CCCN2C(=O)CCC[C@@H]13 the results were hgDAF-12 ag 3, hcDAF-12 act -3 and ssDAF-12 act -2.
